Experiment [1] concerns the target Tyrosine-protein kinase SYK (Homo sapiens) (UniProt P43405). Conditions: at 10 µM.
The target of experiment [2] is T1, Mitogen-activated protein kinase kinase kinase 7 (Homo sapiens) (UniProt O43318).
T1 sequence (whole entry): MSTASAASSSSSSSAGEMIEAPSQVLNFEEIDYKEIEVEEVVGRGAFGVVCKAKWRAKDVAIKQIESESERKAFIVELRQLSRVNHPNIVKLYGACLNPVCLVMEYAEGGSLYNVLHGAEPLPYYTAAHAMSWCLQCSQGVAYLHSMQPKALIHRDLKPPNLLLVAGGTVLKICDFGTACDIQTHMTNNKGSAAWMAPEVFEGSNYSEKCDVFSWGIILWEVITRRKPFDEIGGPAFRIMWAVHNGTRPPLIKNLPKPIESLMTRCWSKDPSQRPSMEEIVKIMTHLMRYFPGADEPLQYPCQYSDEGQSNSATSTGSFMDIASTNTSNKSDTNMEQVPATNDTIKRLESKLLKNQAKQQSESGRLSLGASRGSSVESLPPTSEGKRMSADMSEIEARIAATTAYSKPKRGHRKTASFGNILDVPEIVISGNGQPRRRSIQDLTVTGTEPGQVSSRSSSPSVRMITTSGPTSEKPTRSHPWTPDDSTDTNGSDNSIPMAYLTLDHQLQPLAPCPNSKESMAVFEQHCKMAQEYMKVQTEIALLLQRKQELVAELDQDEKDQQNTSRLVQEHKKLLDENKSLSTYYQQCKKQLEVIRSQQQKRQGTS
To be noted: at 1 µM.

Experiment [3] deals with T1, Mitogen-activated protein kinase kinase kinase 7 (Homo sapiens). To be noted: at 10 µM.
The target of experiment [4] is T2, Serine/threonine-protein kinase TAO1 (Homo sapiens) (UniProt Q7L7X3).
T2 sequence (whole entry): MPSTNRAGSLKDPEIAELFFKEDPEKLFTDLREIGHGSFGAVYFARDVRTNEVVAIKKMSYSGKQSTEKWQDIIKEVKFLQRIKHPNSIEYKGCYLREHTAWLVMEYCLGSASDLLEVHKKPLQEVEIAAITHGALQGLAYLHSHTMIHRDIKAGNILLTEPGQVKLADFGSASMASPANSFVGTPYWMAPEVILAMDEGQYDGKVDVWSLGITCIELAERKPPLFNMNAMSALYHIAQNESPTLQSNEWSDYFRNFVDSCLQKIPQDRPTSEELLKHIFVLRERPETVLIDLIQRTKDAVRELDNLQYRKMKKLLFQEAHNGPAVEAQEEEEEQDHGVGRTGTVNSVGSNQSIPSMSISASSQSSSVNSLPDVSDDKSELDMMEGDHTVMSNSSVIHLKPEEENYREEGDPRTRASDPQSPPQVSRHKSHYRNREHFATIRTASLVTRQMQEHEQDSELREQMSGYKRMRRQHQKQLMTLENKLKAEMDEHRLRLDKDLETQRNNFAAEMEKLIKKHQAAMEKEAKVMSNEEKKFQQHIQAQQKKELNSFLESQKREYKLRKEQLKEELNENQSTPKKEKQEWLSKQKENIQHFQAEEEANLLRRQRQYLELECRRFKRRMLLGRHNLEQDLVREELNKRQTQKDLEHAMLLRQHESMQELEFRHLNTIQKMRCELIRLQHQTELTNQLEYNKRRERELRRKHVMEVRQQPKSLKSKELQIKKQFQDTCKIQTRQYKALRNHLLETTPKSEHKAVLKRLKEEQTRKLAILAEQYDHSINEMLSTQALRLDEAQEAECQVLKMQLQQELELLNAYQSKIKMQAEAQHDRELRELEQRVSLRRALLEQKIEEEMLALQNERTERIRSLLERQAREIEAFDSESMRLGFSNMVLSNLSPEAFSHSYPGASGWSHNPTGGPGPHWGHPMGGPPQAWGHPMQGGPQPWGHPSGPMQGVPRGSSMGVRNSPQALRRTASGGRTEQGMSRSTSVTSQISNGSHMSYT
Conditions: at 1 µM.

Experiment [5] concerns the target T2, Serine/threonine-protein kinase TAO1 (Homo sapiens). To be noted: at 10 µM.
The target in experiment [6] is T3, Serine/threonine-protein kinase TAO2 (Homo sapiens) (UniProt Q9UL54).
T3 sequence (whole entry): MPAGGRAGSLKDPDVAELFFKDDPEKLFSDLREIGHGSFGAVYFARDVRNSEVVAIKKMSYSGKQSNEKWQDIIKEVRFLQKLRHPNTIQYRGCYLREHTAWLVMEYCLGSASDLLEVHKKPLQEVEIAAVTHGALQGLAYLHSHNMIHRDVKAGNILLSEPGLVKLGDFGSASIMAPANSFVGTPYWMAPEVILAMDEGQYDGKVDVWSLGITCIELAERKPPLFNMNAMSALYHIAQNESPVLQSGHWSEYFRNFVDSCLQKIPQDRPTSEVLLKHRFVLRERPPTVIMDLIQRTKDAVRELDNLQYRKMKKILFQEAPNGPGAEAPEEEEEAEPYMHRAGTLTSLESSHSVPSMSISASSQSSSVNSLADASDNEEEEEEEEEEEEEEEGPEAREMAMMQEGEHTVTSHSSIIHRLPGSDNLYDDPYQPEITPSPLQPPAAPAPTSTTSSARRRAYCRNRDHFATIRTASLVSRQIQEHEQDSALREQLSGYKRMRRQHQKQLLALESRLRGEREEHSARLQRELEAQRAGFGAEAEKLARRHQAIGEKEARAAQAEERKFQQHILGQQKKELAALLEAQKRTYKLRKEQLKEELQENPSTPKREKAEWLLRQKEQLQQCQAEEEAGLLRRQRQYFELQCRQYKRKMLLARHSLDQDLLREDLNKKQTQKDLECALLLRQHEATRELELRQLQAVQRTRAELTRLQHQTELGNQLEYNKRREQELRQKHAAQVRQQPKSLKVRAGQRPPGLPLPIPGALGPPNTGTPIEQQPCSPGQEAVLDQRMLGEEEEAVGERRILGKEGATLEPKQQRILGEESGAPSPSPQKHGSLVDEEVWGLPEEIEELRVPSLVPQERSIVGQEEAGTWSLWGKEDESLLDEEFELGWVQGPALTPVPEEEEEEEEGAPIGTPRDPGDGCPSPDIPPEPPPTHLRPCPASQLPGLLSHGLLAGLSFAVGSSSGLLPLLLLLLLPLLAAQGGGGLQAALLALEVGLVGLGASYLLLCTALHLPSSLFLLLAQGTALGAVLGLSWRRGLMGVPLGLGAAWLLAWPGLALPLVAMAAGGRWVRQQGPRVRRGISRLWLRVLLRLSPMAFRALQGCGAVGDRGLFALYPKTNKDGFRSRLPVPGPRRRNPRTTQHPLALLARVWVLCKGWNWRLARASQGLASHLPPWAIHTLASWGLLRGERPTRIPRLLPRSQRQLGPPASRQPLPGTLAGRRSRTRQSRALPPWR
Conditions: at 1 µM.

Experiment [7] deals with T3, Serine/threonine-protein kinase TAO2 (Homo sapiens). Conditions: at 10 µM.
Experiment [8] deals with T4, Serine/threonine-protein kinase TAO3 (Homo sapiens) (UniProt Q9H2K8).
T4 sequence (whole entry): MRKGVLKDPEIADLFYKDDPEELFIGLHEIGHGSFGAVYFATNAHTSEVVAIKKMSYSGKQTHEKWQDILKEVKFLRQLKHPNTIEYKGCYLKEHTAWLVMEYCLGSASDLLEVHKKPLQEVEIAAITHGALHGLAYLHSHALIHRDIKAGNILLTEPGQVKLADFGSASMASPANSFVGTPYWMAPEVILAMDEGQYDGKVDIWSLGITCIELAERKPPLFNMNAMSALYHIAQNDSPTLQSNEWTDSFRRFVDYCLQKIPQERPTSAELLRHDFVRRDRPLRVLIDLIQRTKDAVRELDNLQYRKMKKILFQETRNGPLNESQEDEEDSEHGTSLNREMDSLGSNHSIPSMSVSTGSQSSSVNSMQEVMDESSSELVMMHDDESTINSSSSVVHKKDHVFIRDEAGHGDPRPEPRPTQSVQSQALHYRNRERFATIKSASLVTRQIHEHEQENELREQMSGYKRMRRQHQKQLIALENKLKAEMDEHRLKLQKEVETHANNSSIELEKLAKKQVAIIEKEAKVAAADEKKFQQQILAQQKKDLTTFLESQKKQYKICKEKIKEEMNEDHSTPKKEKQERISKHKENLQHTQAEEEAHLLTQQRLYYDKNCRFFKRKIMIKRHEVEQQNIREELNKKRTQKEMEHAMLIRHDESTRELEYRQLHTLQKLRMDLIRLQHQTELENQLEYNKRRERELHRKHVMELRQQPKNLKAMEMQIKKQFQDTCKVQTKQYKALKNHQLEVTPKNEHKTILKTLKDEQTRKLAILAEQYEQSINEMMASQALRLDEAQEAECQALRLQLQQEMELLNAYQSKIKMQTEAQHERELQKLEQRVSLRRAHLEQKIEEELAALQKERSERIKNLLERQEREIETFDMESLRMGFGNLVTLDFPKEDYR
Conditions: at 1 µM.

Experiment [9] addresses T4, Serine/threonine-protein kinase TAO3 (Homo sapiens). Conditions: at 10 µM.
Experiment [10] concerns the target T5, Serine/threonine-protein kinase TBK1 (Homo sapiens) (UniProt Q9UHD2).
T5 sequence (whole entry): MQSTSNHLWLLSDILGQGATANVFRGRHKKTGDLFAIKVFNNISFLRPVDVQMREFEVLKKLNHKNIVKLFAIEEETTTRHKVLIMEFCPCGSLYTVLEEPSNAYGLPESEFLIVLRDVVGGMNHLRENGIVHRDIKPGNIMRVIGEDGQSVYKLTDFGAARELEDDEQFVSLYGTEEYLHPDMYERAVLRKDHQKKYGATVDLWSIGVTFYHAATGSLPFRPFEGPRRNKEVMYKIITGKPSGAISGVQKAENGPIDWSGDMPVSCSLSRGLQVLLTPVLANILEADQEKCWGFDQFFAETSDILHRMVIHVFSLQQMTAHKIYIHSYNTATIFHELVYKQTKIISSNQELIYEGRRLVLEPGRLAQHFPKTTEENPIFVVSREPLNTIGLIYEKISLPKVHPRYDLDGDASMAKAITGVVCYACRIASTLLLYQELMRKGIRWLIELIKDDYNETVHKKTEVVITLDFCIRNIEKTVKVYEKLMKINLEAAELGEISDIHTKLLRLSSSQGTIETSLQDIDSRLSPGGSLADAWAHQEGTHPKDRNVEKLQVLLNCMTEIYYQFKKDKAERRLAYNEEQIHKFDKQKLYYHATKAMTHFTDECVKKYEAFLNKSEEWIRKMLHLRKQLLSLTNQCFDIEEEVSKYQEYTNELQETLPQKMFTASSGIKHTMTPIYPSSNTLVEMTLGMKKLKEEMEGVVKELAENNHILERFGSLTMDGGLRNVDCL
To be noted: at 1 µM.

This is an account of results in ChEMBL document CHEMBL2218924, “A broad activity screen in support of a chemogenomic map for kinase signalling research and drug discovery” (Biochem J, 2013).

For the molecule `O=C1NC(=O)/C(=C\c2ccc3nccnc3c2)S1`, the residual activity in experiment [1] amounted to 92%; in experiment [2] it was 94%; in [3] it was 93%; in [4] it was 71%; in experiment [5], 14%; in experiment [6], 99%. Moreover, the residual activity is 44% in experiment [7], 72% in experiment [8], 16% in [9] and 56% in experiment [10].
